# Screening data: PubChem BioAssay, National Center for Advancing Translational Sciences (NCATS)
# Sampled rows, rich in hits. Any-hit rate of the full collection: about 21%.
# AMA1-RON2 inh: qHTS for Inhibitors of AMA1-RON; Towards Development of Antimalarial Drug Lead: Primary Screen; Plasmodium falciparum AMA1 (3D7) - RON2 peptide interaction; AlphaScreen AMA1-biotinylated RON2 peptide binding; Potency, µM (doses to about 58.2 µM), for the others: top-dose activity change, negative = inhibition, actives largely listed as inhibitors; 360,000 tested, 0.2% active; AID 720542, 2013;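 note: potency is the fitted concentration of half-maximal effect; 0% = vehicle wells and -100% = peptide control; nearly all actives have a fitted effect of over 45% in size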
#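 AMA1 (3D7) with his tag at 25 nM final met compounds first, then biotinylated RON2 peptide at 25 nM; detection used donor plus acceptor beads, 10 µg/mL apiece, read by AlphaScreen after 30 min at room temperature.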
# CHX counter: Cycloheximide Counterscreen for Small Molecule Inhibitors of Shiga Toxin; AID 2314, 2010; 300,000 tested, 12% active; max response, %; cell reporter, cycloheximide protein synthesis inhibition counterscreen; in the data active = max response mostly above about 13%, no sharp cut-off; inactive = mostly below about 14%; note: read at 38.3 µM for the half of the compounds with a filed dose; 0% is about no effect
# Pf growth 48h: Primary qHTS for delayed death inhibitors of the malarial parasite plastid, 48 hour incubation; P. falciparum luciferase growth in erythrocytes, 48 h; Potency, µM (doses to about 28.7 µM), without a hit: at the top dose activity change, negative = inhibition, usual class: inhibitors; 310,000 tested, 5.9% active; AID 504832, 2011; note: potency is the fitted concentration of half-maximal effect; % is set by controls: 0 for no effect and ±100 for the full control effect
#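 Compounds are pin-transferred into medium, infected erythrocytes (2% hematocrit, 0.1% parasitemia final) are added, and plates sit one parasite generation at 37 C in 5% CO2. Detection reagent is then added and luminescence measured.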
# Shiga toxin inh: A qHTS for Small Molecule Inhibitors of Shiga Toxin; 290,000 tested, 9.2% active; inhibition, % at 38.7 µM; AID 2315, 2010; Vero cells, Shiga toxin protein synthesis inhibition reporter; in the data active = inhibition mostly above about 28%, no sharp cut-off; inactive = mostly below about 43%; note: 0% is about no effect
# Pf growth 96h: Primary qHTS for delayed death inhibitors of the malarial parasite plastid, 96 hour incubation. P. falciparum luciferase reporter growth, 96 h. 320,000 tested, 6.9% active. Potency, µM (titrated, usually from 28.7 µM), for the others: at the highest dose activity change, negative = inhibition, hits mostly inhibitors. AID 504834, 2011; note: potency is the fitted concentration of half-maximal effect; % is set by controls: 0 for no effect and ±100 for the full control effect
#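 Readout is luminescence from an integrated firefly luciferase in P. falciparum. Red cells, 2% hematocrit and 0.05% parasitemia final, were cultured with compound through two parasite generations (96 hours) at 37 C, 5% CO2.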
# HCV inh: qHTS Assay for Inhibitors of Hepatitis C Virus (HCV) | Huh7.5.1 HCVcc-Cre infection, luciferase reporter, 44 h | Potency, µM (doses to about 41.8 µM), without a hit: top-dose activity change, negative = inhibition, hits mostly inhibitors | 340,000 tested, 3.4% active | AID 651820, 2012; note: potency is the fitted concentration of half-maximal effect; % is set by controls: 0 for no effect and ±100 for the full control effect
#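 Antiviral activity was scored by luciferase reporter output from cells infected with HCVcc-Cre (~0.5 moi) in presence of compound, 44 h infection period, cells seeded 1,000/well 4 h prior.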
# Starred values were filed as active, the others as inactive; ? = inconclusive; . = no result shown; [ ] = another dose, or the depositor's remark. Unless noted, calls come from the whole dose curve; as a rule, active = well fitted curve in the direction sought with a large enough effect; inconclusive = small, poorly fitted or top-dose-only effect, or another doubt; inactive = no such curve, though single readings can be large; an effect the other way counts as inactive or inconclusive.
SMILES,AMA1-RON2 inh,CHX counter,Pf growth 48h,Shiga toxin inh,Pf growth 96h,HCV inh
Cc1cc(S(=O)(=O)Nc2ncnc3sccc23)ccc1F,-2%,.,.,.,.,.
COc1cc(C2C(C#N)=C(N)Oc3c2ccc2ccccc32)ccc1OCC(=O)Nc1cccc(C)c1 (centres undefined),3%,4,12µM*,22,20%,?
CC(C)(C)NS(=O)(=O)c1ccc(C(=O)Nc2ccc3c(c2)OCO3)cc1,25%,21*,8%,77*,14%,9%
CCCC(=O)c1c(NCCO)cc(C)oc1=O,-8%,4,37%,3,?,2%
COc1ccc(-n2c(-c3ccc(Br)cc3)c[n+]3c2CCC3)cc1,-10%,2,6.6µM*,4,?,-7%
CCOC(=O)c1c(Nc2ccccc2)sc(/C=C2\C=Nc3ccccc32)c1O,-4%,-3,.,-3,?,?
CCOC(=O)N1CCN(C(=O)/C(=C\c2ccc(SC)cc2)NC(=O)c2ccccc2)CC1,-27%,1,?,-2,-14%,12%
Cc1nccn1CCC(=O)NC1CC(C)(C)Cc2c1cnn2-c1ccccc1 (centres undefined),5%,.,.,.,.,.
CCOc1ccccc1OCCC(=O)Nc1ccc2c(c1)OCO2,12%,.,.,.,.,?
CCOC(=O)c1nnn(CC(=O)Nc2cccc(Cl)c2C)c1C(=O)OCC,-2%,-5,.,-15,47%,6%
CC(C)CC1C(=O)N(Cc2cn(Cc3ccco3)nn2)CCS(=O)(=O)N1Cc1ccc(-c2ccccc2)cc1 (centres undefined),-11%,.,.,.,.,.
O=C1CCc2cc(S(=O)(=O)NCCc3ccccc3)cc3c2N1CC3,12%,.,11%,.,8%,6%
Cc1cc(C)c(S(=O)(=O)N2CCN(c3ccc([N+](=O)[O-])c(NCc4ccco4)c3)CC2)c(C)c1,-8%,-2,?,-10,3.7µM*,?
CSc1ccc(CN2CCC2(C)C(=O)NCc2ccc3c(c2)OCO3)cc1 (centres undefined),-24%,.,.,.,.,.
C[C@]12CC[C@H](O)C[C@H]1CC[C@@H]1[C@@H]2CC[C@]2(C)[C@@H](C3=CC(=O)OC3)CC[C@]12O,-8%,.,-10%,.,-1%,2µM*
N#Cc1cc2c([nH]c1=S)CCCC2,37%,33*,3%,50*,4%,-2%
CCCNC(=S)N1CCC(NC(=O)Nc2ccc(C)cc2)CC1,-4%,-1,15%,6,-21%,-6%
CC(C)Oc1ccc2c(c1)OC(c1ccccc1)(C(F)(F)F)NC2=O (centres undefined),-8%,-4,0.83µM*,-4,0.19µM*,-4%
O=C(O)c1cccc2c1C(=O)c1ccccc1C2=O,-11%,2,19%,10,-1%,2%
COc1ccc(S(=O)(=O)N2CCC3(CC2)OCCN3S(=O)(=O)c2cccs2)cc1OC,-2%,.,?,.,9.3µM*,?
Nc1ncnc2c1ncn2C1OCC(O)C1O (centres undefined),12%,.,.,.,.,.
COc1ccc(NC(=O)c2cccnc2)c(OC)c1,5%,4,.,-9,15µM*,-14%
Cc1nc(NC(=O)COC(=O)CCc2nc3ccccc3s2)c(Cl)cc1Cl,1%,-1,1%,-10,16%,11%
O=C(COC(=O)CC12CC3CC(CC(C3)C1)C2)Nc1cccnc1Cl,-3%,25*,-1%,11,29%,19%
CCNc1nc(NCC)nc(N(C#N)CCOc2ccccc2)n1,4%,13,?,4,5.2µM*,-5%
SMILES,AMA1-RON2 inh,CHX counter,Pf growth 48h,Shiga toxin inh,Pf growth 96h,HCV inh
CNC(=S)N/N=C1\CC(c2ccccc2)Oc2ccccc21 (centres undefined),59%,9,10µM*,18,6.6µM*,?
CCN(CC)S(=O)(=O)c1cc(NC(=O)CSc2nccn2C)ccc1C,-10%,16*,4%,103*,18%,-1%
CCC(=O)c1ccc(Oc2ccc(C(=O)c3ccc(C)cc3)cc2[N+](=O)[O-])cc1,-22%,-2,4%,-9,24%,-1%
CCN(CC(=O)Nc1ccc(NC(C)=O)cc1)C(=O)Cc1ccc(S(=O)(=O)N2CCOCC2)s1,13%,.,6%,.,22%,22%
CN(C)C(CNC(=O)C1CCN(C(=O)/C=C/c2ccccc2)CC1)c1ccccc1 (centres undefined),-16%,38*,-23%,59*,-30%,17%
COc1ccc(NC(=O)c2ccc3c(c2)NC(=O)CS3)cc1S(=O)(=O)Nc1ccc(Br)cc1,-11%,0,-28%,9,-20%,?
CC(C)Oc1ccc(CCNC(=O)CC2C(=O)NCCN2C)cc1 (centres undefined),24%,-1,-8%,3,-5%,?
CN(Cc1ccccc1)Cc1nc2scc(-c3ccccc3)c2c(=O)[nH]1,?,0,?,24,?,-11%
COc1ccc(N2C3=C(CC4=C2CCCC4=O)C(=O)CCC3)cc1,-12%,-4,?,-4,12µM*,?
CN(C)CCCN(C(=O)c1ccc(S(=O)(=O)N2CCc3ccccc3C2)cc1)c1nc2c(F)cccc2s1,-11%,32*,?,-6,-10%,?
CCN1CCN(C(=O)c2ccc3c(c2)S(=O)(=O)c2ccccc2C3=O)CC1,0%,5,20%,18,-23%,3%
CC(C)OC(=O)C1C2C=CC3(CN(C(C)c4ccc(Br)cc4)C(=O)C13)O2 (centres undefined),0%,14,.,-18,10µM*,4%
CCC(NC(=O)c1cc(COc2cc(C)c(Cl)c(C)c2)on1)c1ccncc1 (centres undefined),15%,12,8%,11,56%,7%
Cc1cc(NC(=O)Nc2ccc(OCc3ccccc3)cc2)n(C)n1,-8%,2,0%,19,0%,?
CN(Cc1nc2ccccc2n1C)c1ccccc1,-5%,12,0%,38,?,-14%
Cn1c(SCc2ccc(F)cc2)nnc1-c1cccs1,-3%,46*,51%,62,4%,-3%
O=C(Cc1ccccc1)OCCN1CCCCC1,0%,-4,-15%,-2,-3%,22%
Cc1cccc(N2CCN(C(=S)Nc3ccc4nc5n(c(=O)c4c3)CCCCC5)CC2)c1C,5%,-8,-29%,-3,?,6.3µM*
CN1CCN(S(=O)(=O)c2ccc([N+](=O)[O-])cc2)CC1,1%,-3,6%,-3,?,10%
Cc1nc2sc(C(c3ccco3)N3CCN(C(c4ccccc4)c4ccccc4)CC3)c(O)n2n1 (centres undefined),-7%,4,1.7µM*,-7,?,?
CCOC(=O)c1nc(N)c(=O)n(-c2ccc(C)cc2)n1,-18%,-1,-5%,4,-24%,14%
Cc1ccc(Nc2c(-c3ccc(N(C)C)cc3)nc3ncccn23)cc1,-25%,14,?,21,?,16%
CC(=O)Nc1ccc(NC(=O)CSc2ccc3nnc(-c4cccnc4)n3n2)cc1,-9%,-5,4%,-4,7%,8%
